Where “and” joins values, the source holds several entries; their conditions need not be identical. Equal entries are not always repeated. Screen size: about 5,500 compounds; about 2,000 (36%) were called active. Another 18% or so got no clear call; they are omitted. No stated cut-off is given here; in the data, active means normalized growth mostly below about 0.91 (no sharp cut-off); inconclusive means no clear call, values can overlap the other calls; inactive means mostly above about 0.92. The list shows a part of the results.
Assay: chemical genetic growth profiling, strain panel (AID 1159580);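 further: tested at 20 µM; growth read once vehicle control cultures reached saturation at 30 °C; 1 = growth at the plate median or of vehicle wells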
Settings: S. cerevisiae deletion strains, growth OD

Measured: normalized growth

S=P(N1CC1)(N1CC1)N1CC1
inactive: locus YAL013W, strain DEP1, stronger effect = lower value 1.01 | locus YAL021C, strain ccr4, stronger effect = lower value 1 | locus YAL026C, strain drs2, stronger effect = lower value 1.01 | locus YAL030W, strain snc1, stronger effect = lower value 0.996 | locus YBL061C, strain skt5, stronger effect = lower value 1.01 | locus YBR009C, strain hhf1, stronger effect = lower value 1.01 | locus YBR021W, strain FUR4, stronger effect = lower value 0.946 | locus YBR023C, strain chs3, stronger effect = lower value 1.02 | locus YBR171W, strain sec66, stronger effect = lower value 1.01 | locus YBR229C, strain ROT2, stronger effect = lower value 1.01 | locus YBR231C, strain swc5, stronger effect = lower value 1.01 | locus YBR279W, strain paf1, stronger effect = lower value 0.999 | locus YCL011C, strain gbp2, stronger effect = lower value 1.01 | locus YCL016C, strain dcc1, stronger effect = lower value 0.999 | locus YCL029C, strain bik1, stronger effect = lower value 1.01 | locus YCL061C, strain MRC1, stronger effect = lower value 1 | locus YCL069W, strain vba3, stronger effect = lower value 1.01 | locus YCR088W, strain abp1, stronger effect = lower value 1.02 | locus YDL005C, strain med2, stronger effect = lower value 1.01 | locus YDL035C, strain GPR1, stronger effect = lower value 1.02 | locus YDL040C, strain nat1, stronger effect = lower value 1.01 | locus YDL074C, strain BRE1, stronger effect = lower value 1.01 | locus YDL101C, strain DUN1, stronger effect = lower value 1.01 | locus YDL134C, strain PPH21, stronger effect = lower value 1 | locus YDL192W, strain arf1, stronger effect = lower value 0.995 | locus YDR001C, strain nth1, stronger effect = lower value 1.01 | locus YDR069C, strain doa4, stronger effect = lower value 0.997 | locus YDR101C, strain arx1, stronger effect = lower value 0.997 | locus YDR137W, strain rgp1, stronger effect = lower value 1.02 | locus YDR150W, strain NUM1, stronger effect = lower value 1 | locus YDR159W, strain sac3, stronger effect = lower value 1 | locus YDR162C, strain NBP2, stronger effect = lower value 1.01 | locus YDR195W, strain ref2 0.971 | locus YDR297W, strain sur2, stronger effect = lower value 1 | locus YDR318W, strain mcm21, stronger effect = lower value 1.01 | locus YDR334W, strain swr1, stronger effect = lower value 1.01 | locus YDR335W, strain msn5, stronger effect = lower value 1 | locus YDR388W, stronger effect = lower value 1.01 | locus YDR392W, strain spt3, stronger effect = lower value 1.03 | locus YDR502C, strain sam2, stronger effect = lower value 0.996 | locus YEL003W, strain gim4, stronger effect = lower value 1 | locus YEL037C, strain rad23, stronger effect = lower value 1 | locus YEL061C, strain CIN8 (second series), stronger effect = lower value 1 | locus YEL061C, strain CIN8, stronger effect = lower value 1.01 | locus YER015W, strain faa2, stronger effect = lower value 1 | locus YER016W, strain bim1, stronger effect = lower value 1 | locus YER110C, stronger effect = lower value 1.01 | locus YER111C, strain swi4, stronger effect = lower value 0.99 | locus YER155C, strain BEM2 (second series), stronger effect = lower value 1.03 | locus YER155C, strain BEM2, stronger effect = lower value 1 | locus YER167W, strain BCK2, stronger effect = lower value 1.01 | locus YFR010W, strain ubp6, stronger effect = lower value 1.01 | locus YGL078C, strain dbp3, stronger effect = lower value 0.999 | locus YGL086W, strain mad1, stronger effect = lower value 1 | locus YGL167C, strain pmr1, stronger effect = lower value 1.01 | locus YGL173C, strain kem1, stronger effect = lower value 1.02 | locus YGL227W, strain vid30, stronger effect = lower value 1.01 | locus YGL240W, strain doc1, stronger effect = lower value 1.01 | locus YGL248W, strain PDE1, stronger effect = lower value 1.01 | locus YGL253W, strain hxk2, stronger effect = lower value 1.02 | locus YGR078C, strain PAC10, stronger effect = lower value 1.01 | locus YGR135W, strain pre9, stronger effect = lower value 0.996 | locus YGR229C, strain SMI1, stronger effect = lower value 0.971 | locus YGR252W, strain gcn5, stronger effect = lower value 0.985 | locus YHR013C, strain ard1, stronger effect = lower value 0.997 | locus YHR027C, strain rpn1, stronger effect = lower value 0.997 | locus YHR030C, strain SLT2, stronger effect = lower value 1.01 and 0.994 | locus YHR079C, strain IRE1 (second series), stronger effect = lower value 1 | locus YHR079C, strain IRE1, stronger effect = lower value 0.985 | locus YHR094C, strain hxt1, stronger effect = lower value 1 | locus YHR129C, strain ARP1, stronger effect = lower value 1.03 | locus YHR142W, strain chs7, stronger effect = lower value 1 | locus YHR200W, strain rpn10, stronger effect = lower value 0.997 | locus YIL066C, strain RNR3, stronger effect = lower value 1.02 | locus YIL073C, strain SPO22, stronger effect = lower value 0.993 | locus YIL125W, strain kgd1, stronger effect = lower value 1.01 | locus YIR030C, strain dcg1, stronger effect = lower value 1.02 | locus YJL092W, strain hpr5, stronger effect = lower value 1 | locus YJL095W, strain BCK1 (second series), stronger effect = lower value 1.01 | locus YJL095W, strain BCK1, stronger effect = lower value 1.02 and 1.01 | locus YJL115W, strain asf1, stronger effect = lower value 1.01 | locus YJL129C, strain trk1, stronger effect = lower value 1.02 | locus YJL134W, strain LCB3, stronger effect = lower value 1.01 | locus YJL154C, strain vps35, stronger effect = lower value 1.01 | locus YJL164C, strain tpk1, stronger effect = lower value 1.01 | locus YJL166W, strain qcr8, stronger effect = lower value 1.01 | locus YJL168C, strain set2, stronger effect = lower value 0.999 | locus YJL187C, strain SWE1 (second series), stronger effect = lower value 1.01 | locus YJR043C, strain POL32, stronger effect = lower value 1 | locus YJR066W, strain TOR1, stronger effect = lower value 0.976 | locus YJR075W, strain HOC1, stronger effect = lower value 1.01
